Source: PubChem
Ba/F3 V617F tox: reduced viability of JAK2V617F-dependent Ba/F3 cells, primary screen, JAK2V617F inhibitor project, cell-based, Ba/F3 EpoR-JAK2V617F, luminescence | ATP luminescence | AID 1446, 2008 | 1.1% of 220,000 active | inhibition, % at 5.6 µM;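 active means inhibition above the campaign mean plus 3 SD over all tested compounds, cut at about 24% in these data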;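 further: cytokine-independent growth of Ba/F3 cells driven by EpoR plus mutant JAK2; 0% = DMSO-treated cells and 100% = JAK inhibitor I control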
IEC-6 tox: cytotoxicity in IEC-6 intestinal epithelial cells, primary screen, cytotoxicity control for KLF5 inhibitor project, cell-based, luminescence; 0.78% of 290,000 active; IEC-6 cytotoxicity, luminescence viability; inhibition, % at 5 µM; AID 1825, 2009; in the data active means inhibition above about 22%;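 further: 0% = plate median of test compound wells and 100% = cytotoxic reference compound wells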
BaF3 tox: parental Ba/F3 cell viability inhibition, counter-screen for JAK2V617F inhibitor project, murine pro-B, CellTiter-Glo luminescence | CellTiter-Glo ATP luminescence | inhibition, % at 5.6 µM | 1.1% of 220,000 active | AID 1486, 2009;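 active means inhibition above a per-campaign cutoff, the mean inhibition of all tested compounds plus 3 SD, cut at about 27% in these data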;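 further: 0% = DMSO wells and 100% = JAK Inhibitor I control wells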
aSyn 5UTR inh: MLPCN primary screen, SNCA 5' untranslated region | alpha-synuclein 5'UTR reporter, inhibitor activity | inhibition, % (tested at 7.5 µM) | 0.82% of 300,000 active | AID 1813, 2009; in the data active means inhibition above about 60%;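 further: H4 neuroglioblastoma cells stably carrying SNCA 5'UTR luciferase fusion; 0% = DMSO wells and 100% = positive control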
APP 5UTR inh: inhibitors of APP translation via 5'UTR reporter, primary screen, APP 5'UTR luciferase, SH-SY5Y cells; SH-SY5Y APP 5'UTR-luciferase reporter, luminescence; inhibition, % at 2 µM; 0.82% of 190,000 active;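 active means inhibition above a set limit, derived from the sample mean plus 3 SD, cut at about 45% in these data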
KLF5 inh: KLF5 expression inhibitors, primary screen, DLD-1 cells, luminescence; DLD-1 KLF5 promoter-luciferase reporter; 0.23% of 290,000 active; AID 1700, 2009; inhibition, % at 5 µM;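 active means inhibition above a per-plate limit of that plate's mean compound inhibition plus 3 SD, cut at about 60% in these data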;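 further: 0% = DMSO wells and 100% = LY294002 at 200 µM; higher means less KLF5 promoter-driven luciferase light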
Starred values were filed as active, the others as inactive; i = inactive; / = no result shown. Sampled rows, rich in hits. Any-hit rate of the full collection: about 2.2%.

SMILES	Ba/F3 V617F tox	IEC-6 tox	BaF3 tox	aSyn 5UTR inh	APP 5UTR inh	KLF5 inh
COc1cccc(-c2csc(N3CCN(C(=S)Nc4ccc(Cl)cc4)CC3)n2)c1	38.2*	6.1	38.5*	-32.2	2.4	-9.7
Cn1c(=O)c2c(nc(Br)n2CCc2ccccc2)n(C)c1=O	-1.0	-2.7	3.0	-4.8	7.7	-7.1
COc1ccc(C)cc1NS(=O)(=O)c1ccc(NC(=O)CN(c2cc([N+](=O)[O-])ccc2C)S(C)(=O)=O)cc1	6.2	7.3	9.2	114.3*	59.3*	7.0
O=C(/C=C/c1ccc(O)c(O)c1)c1ccccc1O	84.4*	16.9	40.0*	-293.4	/	-117.0
CCOC(=O)C1=C(O)C(=O)N(c2ccc(S(N)(=O)=O)cc2)C1c1ccccc1 (configuration not stated)	4.1	4.6	9.7	-0.5	-10.6	-2.3
COc1ccc(NC(=O)CSc2nc3ccccc3n2-c2ccccc2)c([N+](=O)[O-])c1	1.6	1.2	5.4	24.5	9.5	-10.6
O=C(NCc1ccc(F)cc1)C(c1cccs1)N(C(=O)c1csnn1)C1CC1 (configuration not stated)	0.1	8.0	2.3	-21.4	5.7	-14.1
Cc1cc(=O)[nH]c(N=N/C(=N/Nc2ccc(O)cc2)c2ccccc2)n1	-3.0	3.4	0.9	-100.2	-90.9	-94.1
CN(Cc1c(F)cccc1Cl)C(=O)c1ccc(COc2ccccc2)cc1	/	0.2	/	-27.9	/	-16.0
NS(=O)(=O)c1ccc(-c2ccc(/C=N/NC(=O)c3ccc([N+](=O)[O-])cc3)o2)cc1	-0.7	3.8	49.7*	-11.8	/	6.2
CO/N=C(/CS(=O)c1ccc(Br)cc1)c1ccc(OC)cc1 (configuration not stated)	2.5	6.0	5.2	/	4.9	4.6
COc1ccc2oc(=O)c(/C(C)=N/Nc3nc(-c4cc(C)ccc4C)cs3)cc2c1	-3.3	-1.6	-0.7	26.3	6.7	-18.3
CCn1c(SCc2ccccc2)nnc1-c1cccs1	40.8*	-10.8	41.8*	-13.4	-11.5	-11.0
CCCn1c(N2CCN(CC(=O)c3c(C)n(C)c4ccc(OC)cc34)CC2)nc2c1c(=O)[nH]c(=O)n2C	2.0	7.1	0.0	62.6*	3.3	13.1
O=C(CCl)Nc1cccc(-c2cnc3ccccc3n2)c1	73.4*	8.1	38.8*	i	/	-136.8
COc1ccc2nc(N=Nc3ccc(O)c4ccccc34)sc2c1	0.2	5.9	4.1	58.7	74.0*	8.7
CCC1CC(CSC(=N)N)OC1=O (configuration not stated)	-5.0	1.0	-2.7	-20.8	/	-2.9
CCC(=O)Nc1cccc(-c2cnc3ccccc3n2)c1	2.6	-0.3	5.3	-122.3	-52.0	-163.1
CCc1c(C)nc2ncnn2c1NCCc1ccc(Cl)cc1	18.1	6.9	38.6*	12.1	4.9	-16.4
CCOC(=O)CSc1nc2ccccc2c(=O)n1-c1ccc(C)cn1	/	0.4	/	7.4	/	-8.3
NNc1nc2sc3c(c2c(=O)n1Cc1ccccc1)CCC3	47.3*	7.8	33.7*	-6.1	/	17.2
Clc1ccc(-c2c[n+](Cc3ccc(Cl)c(Cl)c3)c3n2CCC3)cc1	25.5*	-0.3	39.5*	/	-6.7	-0.2
CCOC(=O)C1=C(C)N=c2s/c(=C\c3cccn3C)c(=O)n2C1c1cccc(OC)c1OC (configuration not stated)	-5.2	-1.7	96.0*	28.7	-8.7	-25.5
COc1ccccc1NC(=O)NNC(=O)c1cc2ccccc2cc1O	/	-4.9	/	0.4	/	-27.2
O=C(c1ccc(Cl)cc1)N1CCCCC(Sc2nnc(-c3ccc4c(c3)OCO4)o2)C1=O (configuration not stated)	-2.2	-0.6	2.1	92.0*	8.4	-42.8
SMILES	Ba/F3 V617F tox	IEC-6 tox	BaF3 tox	aSyn 5UTR inh	APP 5UTR inh	KLF5 inh
C=CCNc1nc2c(c(=O)n(C)c(=O)n2C)n1CCCCCC	40.0*	6.0	54.9*	-28.0	16.0	-36.9
O=C(CC1C(=O)NCCN1Cc1ccccc1C(F)(F)F)NCCc1ccccn1 (configuration not stated)	0.8	8.1	80.0*	-15.0	13.9	-12.7
COc1cccc2nc3cc(C)c(C)cc3nc12	29.2*	14.1	29.0*	40.7	/	-126.3
COc1ccc(/C=N/n2c(SC)nnc2-c2ccccc2)c(OC)c1OC	85.8*	68.4*	79.4*	/	44.4	39.6
COc1ccc(CN2CCNC(=O)C2CC(=O)NC2CCCC2)cc1OC (configuration not stated)	/	-0.6	/	12.4	/	-4.3
CC1Cc2ccccc2N1S(=O)(=O)c1cccc(C(=O)NCCCO)c1 (configuration not stated)	0.0	2.1	1.8	6.0	-6.0	-19.3
COCCCN=C1NN=C(c2cc(C)n(-c3ccccc3F)c2C)CS1	-0.4	-1.0	3.9	-20.8	-186.8	-63.5
CC(C)OCCCNc1ncnc2c1[nH]c1ccccc12	40.4*	9.3	51.7*	-178.4	0.7	-10.0
COc1ccc(OC)c(-n2nnnc2SCC(=O)N2CCN(C(=O)c3ccco3)CC2)c1	0.8	0.2	41.2*	10.4	3.4	-24.7
Cc1cc(C)c(C#N)c(SCc2nnc(-c3ccccc3)o2)n1	-3.1	-3.5	2.1	102.4*	-43.8	56.8
COc1cccc(CN2CC(C(=O)N3CCCCCC3)CCC2=O)c1 (configuration not stated)	/	0.3	/	-3.9	/	-28.9
COc1ccc(/C=N/NC(=O)C(=O)N2CCCCCC2)cc1[N+](=O)[O-]	/	-3.0	/	7.1	/	-13.3
CCN1CCN(Cc2c(O)ccc3c(C)cc(=O)oc23)CC1	/	-3.4	/	13.2	/	-29.5
CCCCOc1ccc(-c2cnc3ccccc3n2)cc1	-0.9	0.2	4.2	101.3*	/	-26.0
Cc1cc(C)n(CC(=O)NC2CCCc3c2cnn3-c2ccccc2F)n1 (configuration not stated)	/	-2.2	/	-4.2	/	-39.4
Cc1cc(C)c(N(C(=O)Cn2nnc3ccccc32)C(C(=O)NC(C)(C)C)c2ccsc2)c(C)c1 (configuration not stated)	-4.7	1.1	-1.3	42.1	-7.6	13.4
CCOC(=O)c1ccccc1NC(=O)CSc1ccc(-c2ccccn2)nn1	/	4.2	/	68.7*	/	0.0
COCCN(Cc1cc2ccc(C)cc2n2nnnc12)Cc1nnnn1C(C)(C)C	-2.8	-3.8	1.2	17.1	46.1*	-45.6
CCCC/C(C)=N/NC(=O)CN(c1ccc(Br)cc1)S(=O)(=O)c1ccccc1	-1.8	2.6	8.3	-7.2	4.3	9.8
COc1ccc(S(=O)(=O)N2CCC(C(=O)Nc3c(F)cccc3F)CC2)cc1	-1.7	-2.2	3.2	8.2	-32.1	-3.6
Cc1ccc2nc(N/C(=N/S(=O)(=O)c3ccc(F)cc3)c3ccccc3)sc2c1	-2.9	-1.3	5.1	-106.6	-31.7	-85.5
CCOC(=O)c1c(OCCO)nn(-c2ccc(Cl)cc2)c1N	-1.1	-8.4	6.1	1.5	9.6	-2.9
N=C(N)c1ccc(OCCCCCOc2ccc(C(=N)N)cc2)cc1	63.4*	-1.7	53.0*	67.0*	3.0	10.3
CC1=CC(=C2C=CC(=O)C=C2)C=C(C)N1C	72.8*	-2.1	60.2*	0.5	/	-14.8
